# Screens (PubChem BioAssay)
# Most compounds without a hit are left out; they make up all but 1.3% or so of the library.
# CIT2-GFP yeast: modulators of TOR pathway CIT2-GFP in S. cerevisiae | S. cerevisiae CIT2-GFP strain, flow cytometry, 3 h; 100 means same as DMSO wells | GFP response vs DMSO, % at 10 µM | actives 0.065% (n = 320,000);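 active = GFP response relative to DMSO above a set limit, near the screen mean plus 3 SD, cut at about 150% in these data; inconclusive = Fewer than 70 cells measured for a yeast strain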;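 note: ratio of well median GFP fluorescence to mean of DMSO wells on the plate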
# LAP4-GFP MLPCN: modulators of TOR pathway LAP4-GFP in S. cerevisiae; actives 0.34% (n = 320,000); S. cerevisiae LAP4-GFP multiplex, flow cytometry GFP, 3 h; median GFP as percent of DMSO wells; GFP response vs DMSO, % at 10 µM;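 active = GFP response vs DMSO above a set limit, about the screen mean plus 3 SD, cut at about 150% in these data; inconclusive = under 70 cell events counted for the yeast strain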
# RPL19A TOR yeast: alters RPL19A-GFP fluorescence in TOR pathway yeast screen; S. cerevisiae RPL19A-GFP strain, flow cytometry, 3 h; hits give low values; AID 2025; percent response vs DMSO, % at 10 µM; actives 0.3% (n = 330,000);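 active = percent response vs DMSO below 50%; inconclusive = fewer than 70 events counted for the yeast strain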;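 note: median channel GFP fluorescence of the barcoded RPL19A-GFP strain; lower means less RPL19A-GFP as with rapamycin TOR inhibition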
# AGP1 TOR yeast: alters AGP1-GFP fluorescence in TOR pathway yeast screen | S. cerevisiae AGP1-GFP multiplex flow cytometry, 3 h; GFP as percent of DMSO wells | GFP response vs DMSO, % at 10 µM | actives 0.02% (n = 320,000);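 active = GFP response relative to DMSO above a set limit, near screen average plus 3 SD, cut at about 150% in these data; inconclusive = fewer than 70 cells counted for the yeast strain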;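 note: median GFP channel fluorescence of the gated AGP1 strain per well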
# MEP2-GFP yeast: yeast TOR pathway MEP2-GFP modulation. S. cerevisiae MEP2-GFP strain, flow cytometry GFP, 3 h; 100% = DMSO control level. GFP response vs DMSO, % at 10 µM. actives 0.51% (n = 330,000);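 active = GFP response versus DMSO above a set limit, roughly screen mean plus 3 SD, cut at about 180% in these data; inconclusive = fewer than 70 cells counted for a yeast strain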;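 note: median GFP fluorescence of the barcode-gated MEP2-GFP cells per well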
# Efflux pump mplx: antifungal efflux pump inhibition, Nile Red retention; S. cerevisiae Candida pump triplex; inhibition, % at 10 µM; actives 0.44% (n = 330,000); AID 485275;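 active = plate passing quality check with inhibition over a set limit, or well fluorescence over plate mean plus 4 SD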;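 note: Nile Red retained in pooled yeast measured as flow cytometry median fluorescence; higher means more Nile Red kept so more efflux inhibition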
# LAP4 cherry2: reconfirmed LAP4-GFP TOR pathway modulator in yeast | GFP response vs DMSO, % at 10 µM | S. cerevisiae LAP4-GFP strain, flow cytometry GFP, 3 h | actives 20% (n = 590) | shares compounds with LAP4-GFP MLPCN | AID 2621;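 active = GFP signal as percent of the solvent control above about 150%, meaning raised reporter expression, limit read from the data; inconclusive = fewer than 70 cells counted in the well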
# MEP2 cherry2: second confirmation of modulators of TOR reporter MEP2-GFP in yeast | shares compounds with LAP4-GFP MLPCN | AID 2622 | S. cerevisiae MEP2-GFP strain, flow cytometry GFP, 3 h | actives 10% (n = 590) | GFP response vs DMSO, % at 10 µM;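 active = GFP signal above 150% of the solvent control wells, that is a rise of more than half; inconclusive = fewer than 70 yeast cells counted in the well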;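 note: median channel GFP fluorescence of all gated yeast cells per well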
# RPL19A-GFP pick2: yeast RPL19A-GFP TOR reporter modulation, second cherry pick. AID 2623. GFP response vs DMSO, % at 10 µM. actives 3% (n = 590). shares compounds with LAP4-GFP MLPCN. S. cerevisiae RPL19A-GFP strain, flow cytometry GFP, 3 h; hits give low values; 100% means same as DMSO wells;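 active = under 65% GFP response relative to DMSO; inconclusive = yeast strain with under 70 measured events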;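 note: median GFP channel fluorescence per well over the all cells gate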
# CIT2-GFP pick2: second confirmation of modulators of TOR reporter CIT2-GFP in yeast | shares compounds with LAP4-GFP MLPCN | S. cerevisiae CIT2-GFP strain, flow cytometry GFP, 3 h; DMSO control wells read 100% | GFP response vs DMSO, % at 10 µM | actives 8% (n = 590);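 active = GFP response vs DMSO above about 150%, limit read from the data; inconclusive = fewer than 70 events counted for a yeast strain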;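 note: median green fluorescence per well over all gated yeast cells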
# AGP1-GFP pick2: second confirmation of modulators of TOR reporter AGP1-GFP in yeast; shares compounds with LAP4-GFP MLPCN; S. cerevisiae AGP1-GFP strain, flow cytometry GFP, 3 h; percent response vs DMSO, % at 10 µM; 590 tested, under 10 active; AID 2643;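 active = over 150 percent of DMSO response; inconclusive = yeast strain measured with under 70 events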;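 note: median GFP channel fluorescence over all cells without mother daughter split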
# Yeast autofluor: yeast s288c autofluorescence artifact, counter-screen; S. cerevisiae s288c, 520 nm autofluorescence, flow cytometry, 3 h; hits give high values; zero means same as solvent-only cells; AID 2757; 610 tested, under 10 active; shares compounds with LAP4-GFP MLPCN; fluorescence change (kMESF span) at 33 µM;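 active = fluorescence span over the dose series, or activity score, above about 33, limit read from the data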
# Yeast cmpd fluor: counter-screen for efflux pump inhibitors: compound fluorescence; shares compounds with Efflux pump mplx; S. cerevisiae AD/pABC3, flow cytometry; fluorescence ratio to DMSO, % at 10 µM; actives 4% (n = 1,700); AID 588517;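 active = fluorescence ratio to DMSO above its plate's cutoff, the plate mean ratio plus 5 SD, cut at about 210% in these data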;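 note: unstained yeast with no Nile Red so the signal is compound autofluorescence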
# Mdr1 pump inh: blocks the Candida albicans Mdr1 efflux pump in yeast. shares compounds with Efflux pump mplx. S. cerevisiae AD/CaMDR1, Nile Red efflux, flow cytometry. inhibition, % at 10 µM. actives 1% (n = 1,700). AID 588518; in the data active = inhibition above about 26%;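 note: higher means more Nile Red retained so more efflux inhibition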
# Cdr2 pump inh: Candida Cdr2 efflux pump inhibition. shares compounds with Efflux pump mplx. actives 4% (n = 1,700). Nile Red retention ratio vs DMSO, % at 10 µM. S. cerevisiae AD/CaCDR2, Nile Red retention, flow cytometry. AID 588520; in the data active = Nile Red retention ratio vs DMSO above about 190%;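 note: higher ratio means more blocking of Cdr2 efflux of the dye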
# Cdr1 pump inh: inhibitors of Candida albicans Cdr1 efflux pump; S. cerevisiae AD/CaCDR1, Nile Red efflux, flow cytometry; actives 1% (n = 1,700); inhibition, % at 10 µM; shares compounds with Efflux pump mplx;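 active = inhibition above the screen-wide mean plus twice its standard deviation, cut at about 32% in these data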
# Numbers stand for hits; . = inactive; ? = inconclusive; / = no result given; + = active, no number; [ ] = remark or other dose.
SMILES,CIT2-GFP yeast,LAP4-GFP MLPCN,RPL19A TOR yeast,AGP1 TOR yeast,MEP2-GFP yeast,Efflux pump mplx,Yeast cmpd fluor,Mdr1 pump inh,Cdr2 pump inh,Cdr1 pump inh,others
Cc1ccc2c(c1)cc1c(=O)n(CC(=O)N3CCC4(CC3)OCCO4)nc(C)n12,.,.,.,.,.,.,/,/,/,/,
O=C(N/N=C/c1c(O)n(Cc2ccccc2)c(=O)[nH]c1=O)c1ccccc1O,.,.,.,.,.,13.9,.,.,.,.,
Fc1ccccc1CN1CCN(c2ccc(Cl)cc2)CC1,.,.,.,.,.,1.7,.,.,.,.,
COC(=O)C1=C(c2ccc(F)cc2OCc2ccccc2)C[C@@H]2CC[C@H]1N2C(=O)NC1CC1,.,.,.,.,.,.,/,/,/,/,
C=CCN1C(=O)NC(=O)/C(=C/c2cc3c4c(c2)CCCN4CCC3)C1=O,.,.,.,.,.,1.6,.,.,.,.,
CN(C)c1ccc(/C=C/C=C/c2sc3ccccc3[n+]2C)cc1,.,.,.,.,.,.,/,/,/,/,
O=C(COc1ccccc1)N1CCN(CC2CC=CCC2)CC1 (configuration not stated),.,.,.,.,.,.,/,/,/,/,
CCOC(=O)C1CCN(/C=C2/C(=O)NC(=S)N(c3ccccc3F)C2=O)CC1,.,.,.,.,.,.,/,/,/,/,
CN(C)C1(CNC(=O)c2cc(S(=O)(=O)N3CCOCC3)c(Cl)cc2Cl)CCCCC1,.,.,.,.,.,.,/,/,/,/,
CC(Cc1ccccc1)[n+]1cc(/N=C(\N)[O-])on1 (configuration not stated),.,.,.,.,.,1.1,.,.,.,.,
O=C(O)c1ccc(NC(=O)N2C[C@H]3C[C@@H](C2)c2cccc(=O)n2C3)cc1,.,.,.,.,.,.,/,/,/,/,
O=c1[nH]c(=S)[nH]c(O)c1/C=C1/C=c2ccccc2=N1,.,.,.,.,.,0.5,.,.,.,.,
CC(C)[C@H]1C(=O)O[C@H](C(C)C)C(=O)N(C)[C@@H](C(C)C)C(=O)O[C@H](C(C)C)C(=O)N(C)[C@@H](C(C)C)C(=O)O[C@H](C(C)C)C(=O)N1C,.,.,.,.,.,85.6,.,122.6,.,79.9,
COC(=O)C1=C(c2ccc(OC)c(OC)c2)C[C@@H]2CC[C@H]1N2C(=O)NCc1ccc(F)cc1,.,.,.,.,.,.,/,/,/,/,
O=P(Nc1c(Cl)cccc1Cl)(c1ccccc1)c1nc2c(s1)CCCC2 (configuration not stated),.,.,.,.,.,5.9,.,.,.,.,
CCN1/C(=C\C=C\C2=[N+](CC)c3ccccc3C2(C)C)C(C)(C)c2ccccc21,.,.,.,.,.,3.2,/,.,251.3,.,
CC[n+]1c(/C=C/C=C/c2ccc(N(C)C)cc2)sc2ccccc21,.,366.5[may fluoresce red],?,.,.,9.9,+,.,.,.,
CN(C)CCN(C(=O)COc1ccc(Cl)cc1)c1nc2cc3c(cc2s1)OCO3,.,.,.,.,.,.,/,/,/,/,
O=c1[nH]c(=S)[nH]c(O)c1CN1CCCCC1,.,.,.,.,.,.,/,/,/,/,
O=P(Nc1ccccc1Cl)(c1ccccc1)c1nc2c(s1)CCCC2 (configuration not stated),.,.,.,.,.,.,/,/,/,/,
O=C(N/N=C/c1c(O)n(Cc2ccc(F)cc2)c(=O)[nH]c1=O)c1ccccc1O,.,.,.,.,.,.,/,/,/,/,
COc1ccc(N2C(=O)/C(=C/c3cccs3)C(=O)NC2=S)cc1,.,.,.,.,.,.,/,/,/,/,LAP4 cherry2=.;MEP2 cherry2=.;RPL19A-GFP pick2=63.5;CIT2-GFP pick2=.;AGP1-GFP pick2=.;Yeast autofluor=.
CN1C2CCC1CC(OC(=O)CCN1CCCC1)C2 (configuration not stated),.,.,.,/,.,0.5,.,.,.,.,
Cc1ccc(/C=C2\C(=O)NC(=S)N(c3ccccc3F)C2=O)s1,.,.,.,.,.,.,/,/,/,/,LAP4 cherry2=.;MEP2 cherry2=.;RPL19A-GFP pick2=64.5;CIT2-GFP pick2=.;AGP1-GFP pick2=.;Yeast autofluor=.
